In PubChem BioAssay (NCI):
About 83,000 compounds went through this panel and 20% of them were active in at least one assay; those are over-represented in the sample as a whole.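 Step 1: grow cells in 96-well plates. Step 2: add test compound at a single concentration. Step 3: incubate 48 h. Step 4: record percent growth.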 Activity calls are given as the source filed them. How the source made its calls: active means growth percent below 10; inactive means the rest.

What was measured:
Test in all cases: NCI-60 one-dose screen, 48 h (100 = growth as untreated, 0 = no growth, -100 = all killed)
786-0 renal = conditions: 10 µM unless noted
DU-145 prostate = conditions: 10 µM unless noted
MDA-MB-231 breast = conditions: 10 µM unless noted
SF-268 CNS = conditions: 10 µM unless noted
SF-539 CNS = conditions: 10 µM unless noted
UACC-257 melanoma = conditions: 10 µM unless noted
HCT-15 colon = conditions: 10 µM
SNB-19 CNS = conditions: 10 µM unless noted
PC-3 prostate = conditions: 10 µM unless noted
UACC-62 melanoma = conditions: 10 µM unless noted
LOX IMVI melanoma = conditions: 10 µM unless noted
SK-MEL-28 melanoma = conditions: 10 µM unless noted
SN12C renal = conditions: 10 µM unless noted
MOLT-4 leukemia = conditions: 10 µM
OVCAR-8 ovarian = conditions: 10 µM unless noted
OVCAR-3 ovarian = conditions: 10 µM unless noted
MDA-MB-435 melanoma = conditions: 10 µM unless noted
SW-620 colon = conditions: 10 µM unless noted
MCF7 breast = conditions: 10 µM unless noted
KM12 colon = conditions: 10 µM unless noted

Compound	growth (786-0 renal)	growth (DU-145 prostate)	growth (MDA-MB-231 breast)	growth (SF-268 CNS)	growth (SF-539 CNS)	growth (UACC-257 melanoma)	growth (HCT-15 colon)	growth (SNB-19 CNS)	growth (PC-3 prostate)	growth (UACC-62 melanoma)	growth (LOX IMVI melanoma)	growth (SK-MEL-28 melanoma)	growth (SN12C renal)	growth (MOLT-4 leukemia)	growth (OVCAR-8 ovarian)	growth (OVCAR-3 ovarian)	growth (MDA-MB-435 melanoma)	growth (SW-620 colon)	growth (MCF7 breast)	growth (KM12 colon)
CC1(C)N=C(N)N=C(N)N1c1ccc(CCC(=O)Nc2cccc(S(=O)(=O)F)c2)cc1	58% (inactive)	72.1% (inactive)	104% (inactive)	51.6% (inactive)	39.4% (inactive)	73.3% (inactive)	81.9% (inactive)	51.9% (inactive)	24.5% (inactive)	45.3% (inactive)	23.5% (inactive)	103% (inactive)	46.5% (inactive)	82.7% (inactive)	85.8% (inactive)	114% (inactive)	35.3% (inactive)	52.3% (inactive)	54.6% (inactive)	75% (inactive)
N#[N+]c1cnc([O-])[nH]c1=O	93.9% (inactive)	99.9% (inactive)	95.5% (inactive)	97.5% (inactive)	97.5% (inactive)	75.8% (inactive)	89.1% (inactive)	97.8% (inactive)	92.7% (inactive)	85.6% (inactive)	85.2% (inactive)	104% (inactive)	84.9% (inactive)	91% (inactive)	88.7% (inactive)		106% (inactive)	89% (inactive)	100% (inactive)	100% (inactive)
COc1ccc2c(c1)NC1=C(C(=O)OC1)C2c1cc(OC)c(OC)c(OC)c1 (stereo not given)	18.8% (inactive)	-24.7% (active)	6.08% (active)	22.6% (inactive)	-4.41% (active)	62.4% (inactive)	15.3% (inactive)	47.3% (inactive)	20.6% (inactive)	44.7% (inactive)	11.9% (inactive)	66.2% (inactive)	23.1% (inactive)	5.82% (active)	15.2% (inactive)	-41.9% (active)	-35.5% (active)	17.9% (inactive)	9.07% (active)	-4.06% (active)
Nc1c(Br)cc([N+](=O)[O-])cc1[N+](=O)[O-]	105% (inactive)	101% (inactive)	105% (inactive)	97.7% (inactive)	110% (inactive)	100% (inactive)	114% (inactive)	102% (inactive)	102% (inactive)	101% (inactive)	103% (inactive)	116% (inactive)	104% (inactive)	97.2% (inactive)	98% (inactive)	108% (inactive)	112% (inactive)	103% (inactive)	103% (inactive)	105% (inactive)
c1ccc(-c2ccc3ccccc3[o+]2)cc1	106% (inactive)	98.9% (inactive)	65% (inactive)	88.7% (inactive)	101% (inactive)	98% (inactive)	107% (inactive)	93.3% (inactive)	76.3% (inactive)	73.1% (inactive)	82.2% (inactive)	111% (inactive)	90.2% (inactive)	79% (inactive)	96.6% (inactive)	100% (inactive)	101% (inactive)	92% (inactive)	67% (inactive)	91.8% (inactive)
CC1(CF)NC(=O)NC1=O (stereo not given)	97.6% (inactive)	116% (inactive)	99.1% (inactive)	104% (inactive)		97.2% (inactive)	105% (inactive)	97.9% (inactive)	101% (inactive)	96.8% (inactive)	100% (inactive)	111% (inactive)	94.3% (inactive)	98.4% (inactive)	102% (inactive)	115% (inactive)	107% (inactive)	106% (inactive)	92.7% (inactive)	106% (inactive)
CC(CC(C#N)(c1ccccc1)c1ccccc1)N1CCOCC1 (stereo not given)	112% (inactive)	105% (inactive)	94.4% (inactive)	101% (inactive)	101% (inactive)	106% (inactive)	102% (inactive)	92.2% (inactive)	90.4% (inactive)	80.4% (inactive)	102% (inactive)	123% (inactive)	93.5% (inactive)	82.3% (inactive)	108% (inactive)	105% (inactive)	118% (inactive)	106% (inactive)	122% (inactive)	104% (inactive)
FC(F)=C(F)c1ccccc1	101% (inactive)	108% (inactive)	115% (inactive)	111% (inactive)	103% (inactive)	116% (inactive)	107% (inactive)	103% (inactive)	104% (inactive)	107% (inactive)	88.6% (inactive)	102% (inactive)	112% (inactive)	92.6% (inactive)	104% (inactive)	114% (inactive)	104% (inactive)	109% (inactive)	96.9% (inactive)	102% (inactive)
Cc1cc(NC(=O)CCc2ccc(N3C(N)=NC(N)=NC3(C)C)cc2)ccc1S(=O)(=O)F	20.9% (inactive)	45.8% (inactive)	76.8% (inactive)	32.2% (inactive)	5.99% (active)		60.1% (inactive)	45% (inactive)	-23.4% (active)	22.6% (inactive)	18.1% (inactive)	53.9% (inactive)	32.8% (inactive)	21.6% (inactive)	40.9% (inactive)	71.5% (inactive)	32% (inactive)	23.1% (inactive)	14.9% (inactive)	18.8% (inactive)
COc1cc(/C=C\c2cc(OC)c(OC)c(OC)c2)cc(N/C=C\C(=O)c2ccc(OC(F)(F)F)cc2)c1OC	34.3% (inactive)	14.4% (inactive)	-16.9% (active)	41.7% (inactive)	-31.5% (active)	51.1% (inactive)	9.36% (active)	74.6% (inactive)	42.6% (inactive)		33.4% (inactive)	62.2% (inactive)	36.5% (inactive)	34.6% (inactive)	30% (inactive)	-8.54% (active)	-42.2% (active)	26.3% (inactive)	17.2% (inactive)	16.6% (inactive)
COc1cc(C2CC(=O)Nc3nc(N)[se]c32)cc(OC)c1OC (stereo not given)	114% (inactive)	101% (inactive)	101% (inactive)	101% (inactive)	101% (inactive)	99.6% (inactive)	109% (inactive)	52.1% (inactive)	71.2% (inactive)	117% (inactive)	105% (inactive)	111% (inactive)	64.6% (inactive)	82.7% (inactive)	58.8% (inactive)	101% (inactive)	105% (inactive)	109% (inactive)	98.6% (inactive)	56.7% (inactive)
O=C(c1cccs1)C1NO[N+]([O-])=C1c1cccs1 (stereo not given)	0.474% (active)	120% (inactive)	86.2% (inactive)	109% (inactive)	36.3% (inactive)	46.2% (inactive)	64.9% (inactive)	103% (inactive)	57.1% (inactive)	88.7% (inactive)	-100% (active)	65.8% (inactive)	73.4% (inactive)	38.5% (inactive)	24.5% (inactive)	-10.4% (active)	72.9% (inactive)	-91.9% (active)	81.8% (inactive)	74.8% (inactive)
COc1cc(C2(C#N)CCN(C)CC2)cc(OC)c1OC	102% (inactive)	113% (inactive)	98.8% (inactive)	90.9% (inactive)	111% (inactive)	108% (inactive)	97.2% (inactive)	102% (inactive)	97.5% (inactive)	94.3% (inactive)	93.8% (inactive)	106% (inactive)	103% (inactive)	83.3% (inactive)	101% (inactive)	108% (inactive)	103% (inactive)	97.3% (inactive)	95.7% (inactive)	100% (inactive)
CCCCN(CCCC)CC(O)c1ccccc1 (stereo not given)	103% (inactive)	113% (inactive)	104% (inactive)	114% (inactive)	114% (inactive)	106% (inactive)	104% (inactive)	106% (inactive)	111% (inactive)	105% (inactive)	103% (inactive)	103% (inactive)	111% (inactive)	97.2% (inactive)	109% (inactive)	108% (inactive)	105% (inactive)	102% (inactive)	105% (inactive)	104% (inactive)
ClCCN(CCCl)C(c1ccccc1)c1ccc(Cl)cc1 (stereo not given)	87.5% (inactive)	69.5% (inactive)	75.7% (inactive)	61.5% (inactive)	71.7% (inactive)	90.9% (inactive)	82.9% (inactive)	81.6% (inactive)	52% (inactive)	63.8% (inactive)	81.3% (inactive)	102% (inactive)	41.1% (inactive)	-3.35% (active)	77.7% (inactive)	91.9% (inactive)	88% (inactive)	51.6% (inactive)		89.5% (inactive)
CC(=O)O[C@H]1CCC2(C)C(=CCC3C2CCC2(C)/C(=N/OC(=O)c4ccc(N(CCCl)CCCl)cc4)CCC32)C1 (stereo not given in full)	47.6% (inactive)	78.7% (inactive)	40.5% (inactive)	5.4% (active)	51.5% (inactive)	97.2% (inactive)	55.2% (inactive)	37.7% (inactive)	47.8% (inactive)	68.4% (inactive)	5.24% (active)	81.8% (inactive)	47.3% (inactive)	3.85% (active)	56.4% (inactive)	53.5% (inactive)	47.1% (inactive)	84.1% (inactive)	39% (inactive)	47.6% (inactive)
